# From PubChem BioAssay AID1159580 (chemical genetic matrix, 2015)
# “And” between values parts separate entries of the source, which are not always exact repeats. Equal values may be shown once. Screen size: about 5,500 compounds; about 2,000 (36%) were called active. Not shown: some 18% with an inconclusive outcome. The list shows a part of the results. A number with no mark means an inactive call. No stated cut-off is given here; in the data, active means normalized growth mostly below about 0.91 (no sharp cut-off); inconclusive means no clear call, values can overlap the other calls; inactive means mostly above about 0.92.
# Test: chemical genetic growth profiling, strain panel (AID 1159580);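 further: tested at 20 µM; growth read once vehicle control cultures reached saturation at 30 °C; 1 = growth at the plate median or of vehicle wells; lower values mean less growth of the strain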
# Conditions: S. cerevisiae deletion strains, growth OD
smiles,measurement,setting,value
C[C@@H](N)[C@@H](O)c1ccccc1,normalized growth,"locus YAL021C, strain ccr4, hits give low values",0.991
same,normalized growth,"locus YAL026C, strain drs2, hits give low values",0.89 (active)
same,normalized growth,"locus YAL030W, strain snc1, hits give low values",0.98
same,normalized growth,"locus YBL061C, strain skt5, hits give low values",1.01
same,normalized growth,"locus YBR009C, strain hhf1, hits give low values",1
same,normalized growth,"locus YBR021W, strain FUR4, hits give low values",1.05
same,normalized growth,"locus YBR023C, strain chs3, hits give low values",0.997
same,normalized growth,"locus YBR171W, strain sec66, hits give low values",1
same,normalized growth,"locus YBR229C, strain ROT2, hits give low values",0.967
same,normalized growth,"locus YBR231C, strain swc5, hits give low values",0.969
same,normalized growth,"locus YBR279W, strain paf1, hits give low values",1.01
same,normalized growth,"locus YCL011C, strain gbp2, hits give low values",0.994
same,normalized growth,"locus YCL016C, strain dcc1, hits give low values",0.985
same,normalized growth,"locus YCL029C, strain bik1, hits give low values",0.982
same,normalized growth,"locus YCL069W, strain vba3, hits give low values",1
same,normalized growth,"locus YCR088W, strain abp1, hits give low values",0.992
same,normalized growth,"locus YDL005C, strain med2, hits give low values",0.977
same,normalized growth,"locus YDL035C, strain GPR1, hits give low values",1
same,normalized growth,"locus YDL040C, strain nat1, hits give low values",1
same,normalized growth,"locus YDL074C, strain BRE1, hits give low values",1.05
same,normalized growth,"locus YDL101C, strain DUN1, hits give low values",0.983
same,normalized growth,"locus YDL134C, strain PPH21, hits give low values",0.987
same,normalized growth,"locus YDL185W, strain tfp1, hits give low values",0.966
same,normalized growth,"locus YDL192W, strain arf1, hits give low values",1.02
same,normalized growth,"locus YDR001C, strain nth1, hits give low values",1.01
same,normalized growth,"locus YDR069C, strain doa4, hits give low values",0.985
same,normalized growth,"locus YDR101C, strain arx1, hits give low values",0.989
same,normalized growth,"locus YDR137W, strain rgp1, hits give low values",0.862
same,normalized growth,"locus YDR150W, strain NUM1, hits give low values",0.994
same,normalized growth,"locus YDR159W, strain sac3, hits give low values",0.949
same,normalized growth,"locus YDR162C, strain NBP2, hits give low values",0.951
same,normalized growth,"locus YDR195W, strain ref2",0.988
same,normalized growth,"locus YDR297W, strain sur2, hits give low values",0.994
same,normalized growth,"locus YDR318W, strain mcm21, hits give low values",0.978
same,normalized growth,"locus YDR334W, strain swr1, hits give low values",0.997
same,normalized growth,"locus YDR335W, strain msn5, hits give low values",0.988
same,normalized growth,"locus YDR388W, hits give low values",0.994
same,normalized growth,"locus YDR392W, strain spt3, hits give low values",0.955
same,normalized growth,"locus YDR502C, strain sam2, hits give low values",0.991
same,normalized growth,"locus YEL003W, strain gim4, hits give low values",0.995
same,normalized growth,"locus YEL037C, strain rad23, hits give low values",1.01
same,normalized growth,"locus YEL061C, strain CIN8 (second series), hits give low values",0.993
same,normalized growth,"locus YEL061C, strain CIN8, hits give low values",0.987
same,normalized growth,"locus YER015W, strain faa2, hits give low values",0.995
same,normalized growth,"locus YER016W, strain bim1, hits give low values",0.975
same,normalized growth,"locus YER110C, hits give low values",0.974
same,normalized growth,"locus YER111C, strain swi4, hits give low values",0.981
same,normalized growth,"locus YER155C, strain BEM2 (second series), hits give low values",0.973
same,normalized growth,"locus YER155C, strain BEM2, hits give low values",1.02
same,normalized growth,"locus YER167W, strain BCK2, hits give low values",0.999
same,normalized growth,"locus YFR010W, strain ubp6, hits give low values",1
same,normalized growth,"locus YGL078C, strain dbp3, hits give low values",0.991
same,normalized growth,"locus YGL086W, strain mad1, hits give low values",1.03
same,normalized growth,"locus YGL167C, strain pmr1, hits give low values",0.999
same,normalized growth,"locus YGL173C, strain kem1, hits give low values",0.993
same,normalized growth,"locus YGL227W, strain vid30, hits give low values",1.01
same,normalized growth,"locus YGL240W, strain doc1, hits give low values",1
same,normalized growth,"locus YGL248W, strain PDE1, hits give low values",0.974
same,normalized growth,"locus YGL253W, strain hxk2, hits give low values",0.99
same,normalized growth,"locus YGR135W, strain pre9, hits give low values",0.949
same,normalized growth,"locus YGR252W, strain gcn5, hits give low values",0.968
same,normalized growth,"locus YHR013C, strain ard1, hits give low values",0.975
same,normalized growth,"locus YHR027C, strain rpn1, hits give low values",1
same,normalized growth,"locus YHR030C, strain SLT2, hits give low values",1 and 1.03
same,normalized growth,"locus YHR079C, strain IRE1 (second series), hits give low values",0.993
same,normalized growth,"locus YHR079C, strain IRE1, hits give low values",1.02
same,normalized growth,"locus YHR094C, strain hxt1, hits give low values",0.973
same,normalized growth,"locus YHR129C, strain ARP1, hits give low values",0.997
same,normalized growth,"locus YHR142W, strain chs7, hits give low values",0.971
same,normalized growth,"locus YHR200W, strain rpn10, hits give low values",0.997
same,normalized growth,"locus YIL066C, strain RNR3, hits give low values",0.966
same,normalized growth,"locus YIL073C, strain SPO22, hits give low values",1.03
same,normalized growth,"locus YIL125W, strain kgd1, hits give low values",0.986
same,normalized growth,"locus YIR030C, strain dcg1, hits give low values",0.999
same,normalized growth,"locus YJL092W, strain hpr5, hits give low values",1
same,normalized growth,"locus YJL095W, strain BCK1 (second series), hits give low values",0.999
same,normalized growth,"locus YJL095W, strain BCK1, hits give low values",0.928 and 1.01
same,normalized growth,"locus YJL115W, strain asf1, hits give low values",0.991
same,normalized growth,"locus YJL129C, strain trk1, hits give low values",0.992
same,normalized growth,"locus YJL134W, strain LCB3, hits give low values",0.988
same,normalized growth,"locus YJL154C, strain vps35, hits give low values",0.993
same,normalized growth,"locus YJL164C, strain tpk1, hits give low values",1.01
same,normalized growth,"locus YJL166W, strain qcr8, hits give low values",0.983
same,normalized growth,"locus YJL168C, strain set2, hits give low values",1.01
same,normalized growth,"locus YJL187C, strain SWE1 (second series), hits give low values",0.964
same,normalized growth,"locus YJR043C, strain POL32, hits give low values",1.01
same,normalized growth,"locus YJR066W, strain TOR1, hits give low values",0.942
same,normalized growth,"locus YJR075W, strain HOC1, hits give low values",0.984
same,normalized growth,"locus YKL009W, strain mrt4, hits give low values",1.04
same,normalized growth,"locus YKL068W, hits give low values",0.978
same,normalized growth,"locus YKL085W, strain MDH1 (second series), hits give low values",0.998
same,normalized growth,"locus YKL085W, strain MDH1, hits give low values",0.998
same,normalized growth,"locus YKL160W, strain elf1, hits give low values",0.974
same,normalized growth,"locus YKR001C, strain vps1, hits give low values",1.01
same,normalized growth,"locus YKR026C, strain gcn3, hits give low values",1.02
same,normalized growth,"locus YKR091W, strain srl3, hits give low values",0.987
same,normalized growth,"locus YLL001W, strain dnm1, hits give low values",1.01
same,normalized growth,"locus YLL026W, hits give low values",0.995
same,normalized growth,"locus YLL041C, strain sdh2, hits give low values",1.01
same,normalized growth,"locus YLR027C, strain aat2, hits give low values",0.995
same,normalized growth,"locus YLR039C, strain RIC1, hits give low values",0.953
same,normalized growth,"locus YLR058C, strain SHM2, hits give low values",0.978
same,normalized growth,"locus YLR102C, strain apc9, hits give low values",0.99
same,normalized growth,"locus YLR113W, strain HOG1, hits give low values",1.03
same,normalized growth,"locus YLR221C, strain rsa3, hits give low values",0.994
same,normalized growth,"locus YLR258W, strain gsy2, hits give low values",1.01
same,normalized growth,"locus YLR262C, strain YPT6 (second series), hits give low values",0.823 (active)
same,normalized growth,"locus YLR262C, strain YPT6, hits give low values",0.927
same,normalized growth,"locus YLR268W, strain sec22, hits give low values",0.988
same,normalized growth,"locus YLR320W, strain mms22, hits give low values",0.955
same,normalized growth,"locus YLR330W, strain CHS5, hits give low values",0.997
same,normalized growth,"locus YLR342W, strain FKS1 (second series), hits give low values",1.06
same,normalized growth,"locus YLR342W, strain FKS1, hits give low values",0.995
same,normalized growth,"locus YLR357W, strain rsc2, hits give low values",0.988
same,normalized growth,"locus YLR370C, strain arc18, hits give low values",1
same,normalized growth,"locus YLR371W, strain rom2, hits give low values",0.975
same,normalized growth,"locus YLR384C, strain iki3, hits give low values",0.977
same,normalized growth,"locus YLR418C, strain cdc73, hits give low values",0.939
same,normalized growth,"locus YML016C, strain PPZ1, hits give low values",0.994
same,normalized growth,"locus YML032C, strain rad52, hits give low values",0.967
same,normalized growth,"locus YML120C, strain ndi1, hits give low values",0.992
same,normalized growth,"locus YML124C, strain tub3, hits give low values",0.993
same,normalized growth,"locus YMR058W, strain fet3, hits give low values",0.972
same,normalized growth,"locus YMR078C, strain ctf18, hits give low values",1.01
same,normalized growth,"locus YMR125W, strain sto1, hits give low values",0.983
same,normalized growth,"locus YMR129W, hits give low values",0.997
same,normalized growth,"locus YMR205C, strain PFK2, hits give low values",0.998
same,normalized growth,"locus YMR223W, strain ubp8, hits give low values",0.964
same,normalized growth,"locus YMR231W, strain pep5, hits give low values",1
same,normalized growth,"locus YMR263W, strain SAP30, hits give low values",0.987
same,normalized growth,"locus YMR307W, strain GAS1, hits give low values",1.09
same,normalized growth,"locus YNL067W, strain RPL9B, hits give low values",0.975
same,normalized growth,"locus YNL071W, strain lat1, hits give low values",0.989
same,normalized growth,"locus YNL153C, strain GIM3, hits give low values",0.974
same,normalized growth,"locus YNL183C, strain NPR1, hits give low values",0.929
same,normalized growth,"locus YNL209W, strain ssb2, hits give low values",1.01
same,normalized growth,"locus YNL233W, strain BNI4, hits give low values",1
same,normalized growth,"locus YNL248C, strain rpa49, hits give low values",0.99
same,normalized growth,"locus YNL250W, strain rad50, hits give low values",0.992
same,normalized growth,"locus YNL271C, strain bni1, hits give low values",0.995
same,normalized growth,"locus YNL298W, strain CLA4, hits give low values",0.982
same,normalized growth,"locus YNL307C, strain MCK1, hits give low values",0.984
same,normalized growth,"locus YNL322C, strain KRE1 (second series), hits give low values",0.99
same,normalized growth,"locus YNR049C, strain mso1, hits give low values",1.01
same,normalized growth,"locus YNR052C, strain pop2, hits give low values",0.973
same,normalized growth,"locus YOL006C, strain TOP1, hits give low values",1.02
same,normalized growth,"locus YOL012C, strain htz1",1.02
same,normalized growth,"locus YOL147C, strain pex11, hits give low values",0.996
same,normalized growth,"locus YOR001W, strain rrp6, hits give low values",1
same,normalized growth,"locus YOR061W, strain CKA2, hits give low values",0.98
same,normalized growth,"locus YOR069W, strain VPS5, hits give low values",1
same,normalized growth,"locus YOR070C, strain gyp1, hits give low values",0.999
same,normalized growth,"locus YOR080W, strain dia2, hits give low values",1
same,normalized growth,"locus YOR083W, strain WHI5, hits give low values",0.948
same,normalized growth,"locus YOR106W, strain vam3, hits give low values",1
same,normalized growth,"locus YOR136W, strain idh2, hits give low values",0.993
same,normalized growth,"locus YOR144C, strain elg1, hits give low values",0.989
same,normalized growth,"locus YOR184W, strain ser1, hits give low values",1.01
same,normalized growth,"locus YOR231W, strain MKK1, hits give low values",1.01
same,normalized growth,"locus YOR265W, strain rbl2, hits give low values",0.993
same,normalized growth,"locus YOR270C, strain vph1, hits give low values",0.9
same,normalized growth,"locus YOR290C, strain snf2, hits give low values",0.993
same,normalized growth,"locus YOR316C, strain cot1, hits give low values",0.985
same,normalized growth,"locus YPL051W, strain arl3, hits give low values",0.981
same,normalized growth,"locus YPL078C, strain atp4, hits give low values",0.98
same,normalized growth,"locus YPL106C, strain sse1, hits give low values",1
same,normalized growth,"locus YPL240C, strain hsp82, hits give low values",1
same,normalized growth,"locus YPL241C, strain CIN2, hits give low values",0.989
same,normalized growth,"locus YPL256C, strain CLN2, hits give low values",1.03
same,normalized growth,"locus YPR119W, strain clb2, hits give low values",1.01
same,normalized growth,"locus YPR141C, strain kar3, hits give low values",0.994
same,normalized growth,"locus YPR163C, strain tif3, hits give low values",0.971
same,normalized growth,"locus YPR167C, strain met16, hits give low values",1
same,normalized growth,"strain wtn01, hits give low values",1.03
